A number with no mark means an inactive call. Results filed as inconclusive are left out. Activity calls are given as the source filed them. Unless noted, the call rests on the fitted dose curve; in most records, active means well fitted curve in either direction with a large enough effect (not every such curve was filed as active); inconclusive means small, poorly fitted or top-dose-only effect, or another doubt; inactive means flat fitted curve, though single readings scatter.
What was measured:
[1] = AP1 Signaling Pathway (AID 357); conditions: ME-180 AP-1-bla reporter, EGF-induced, beta-lactamase ratio, 5 h; at 17.2 µM (top of the series) unless noted;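 further: ME-180 reporter cells stimulated with EGF at its EC50 level; on the % scale 0 is the no-effect control and ±100 the full control effect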
Procedure, shortened: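 Cells are seeded overnight, exposed to compound titrations and an EC50 level of EGF for 5 hours at 37 °C, then loaded with CCF4 dye for 2.5 hours. Beta-lactamase activity under the AP-1 element is read as a blue/green ratio.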

[2] = NFAT Signaling Pathway (AID 444); conditions: Jurkat NFAT-bla M1, carbachol, beta-lactamase ratio, 5 h; at 17.2 µM (top of the series) unless noted;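 further: carbachol stimulus at about its EC50 of 1 µM final; on the % scale 0 is the no-effect control and ±100 the full control effect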
Procedure, shortened: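 Read-out: CCF4 FRET ratio (460 nm/530 nm) after 1 h RT dye loading, used for %activity and AC50 from titration series. Cells: Jurkat NFAT-β-lactamase/M1 line, treated with compound plus 1 uM carbachol for 5 h, 37 °C.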

[3] = Stat Signaling Pathway (AID 446); conditions: ME-180 SIE beta-lactamase reporter, IL-6 stimulated, 5 h; at 17.2 µM (top of the series) unless noted;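 further: ME-180 cervical cancer cells given 40 pM IL-6 alongside compound; SIE-controlled beta-lactamase reporter measured as 460/530 nm FRET emission ratio; on the % scale 0 is the no-effect control and ±100 the full control effect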
Procedure, shortened: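 Compound effects on IL-6-induced STAT reporter activity were measured in ME-180 cells. After overnight culture, cells were co-treated with 40 pM IL-6 for 5 hrs before beta-lactamase substrate loading at room temperature.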

[4] = biological target: Glucocorticoid receptor (Homo sapiens) (UniProt P04150); assay: GR-GFP Redistribution (AID 450;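 active means compounds whose dose series gives a full or clear partial fitted curve of increased nuclear translocation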; further: potency means the concentration at half of the fitted maximal effect)
Chain of Glucocorticoid receptor (Homo sapiens) (P04150 whole entry, looked up): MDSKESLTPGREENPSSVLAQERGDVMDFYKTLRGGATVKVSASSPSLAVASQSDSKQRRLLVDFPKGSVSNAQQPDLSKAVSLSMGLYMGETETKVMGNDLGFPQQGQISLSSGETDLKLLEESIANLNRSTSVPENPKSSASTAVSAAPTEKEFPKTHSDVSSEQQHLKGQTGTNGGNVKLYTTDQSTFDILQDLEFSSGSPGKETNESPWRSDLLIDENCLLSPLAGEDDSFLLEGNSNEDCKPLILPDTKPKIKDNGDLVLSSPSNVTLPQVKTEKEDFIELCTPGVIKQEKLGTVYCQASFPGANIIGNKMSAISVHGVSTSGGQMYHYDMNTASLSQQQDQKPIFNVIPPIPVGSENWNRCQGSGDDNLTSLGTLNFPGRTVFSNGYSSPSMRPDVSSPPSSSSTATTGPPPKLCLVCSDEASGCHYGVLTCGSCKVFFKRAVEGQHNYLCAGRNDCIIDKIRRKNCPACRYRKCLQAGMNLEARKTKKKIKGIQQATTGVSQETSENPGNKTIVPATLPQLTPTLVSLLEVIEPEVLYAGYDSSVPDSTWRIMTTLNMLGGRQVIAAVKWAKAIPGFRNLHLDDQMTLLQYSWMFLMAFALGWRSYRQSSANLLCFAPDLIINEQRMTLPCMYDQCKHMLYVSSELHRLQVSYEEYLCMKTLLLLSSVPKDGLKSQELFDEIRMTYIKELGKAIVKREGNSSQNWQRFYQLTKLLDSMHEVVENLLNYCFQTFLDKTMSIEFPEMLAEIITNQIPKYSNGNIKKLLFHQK

[5] = qHTS Assay for Identification of Small Molecule Agonists for Hypoxia Response Element Signaling Pathway (AID 914; active means well fitted activation curve with a large enough effect in the signal ratio, with a control signal flat, not every such curve was filed as active; the % refers to the signal ratio; further: potency means the concentration at half of the fitted maximal effect; on activation: % of control where 0% means no effect); conditions: ME-180 (cervical carcinoma) HRE-bla reporter, beta-lactamase ratio, CoCl2, 17 h; activation: active compounds read high
Procedure, shortened: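 Cells were plated overnight, pin-dosed with compound in a titration series, co-stimulated with EC50 CoCl2 and incubated 17 hours at 37 degrees Celsius. CCF4 substrate was then loaded, and AC50 values came from the 460nm/530nm ratio.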

Structure (SMILES)	activity change, negative = inhibition [1] [%]	activity change, negative = inhibition [2] [%]	activity, negative = inhibition [3] [%]	Potency [4] [µM]	activation [5] [%]	Potency [5]
CCn1c(-c2ccco2)n[nH]c1=S	14	4.37	4.5	> 20.6	13.1	–
COc1ccc(C(=O)OC(C)CN2CCN(C)CC2)cc1OC (stereo not given)	4.78	-6.37	11.6	> 20.6	7.74	–
CCN(CC)Cc1c(O)ccc2c(C)c(CC(=O)OC)c(=O)oc12	14.2	25.4	8.46	> 20.6	–	10 µM (active)
Cn1c2c(c(=O)n(C)c1=O)C(NC(=O)C(C)(C)C)(C(F)(F)F)C(=O)N2 (stereo not given)	-5.62	-2.4	6.52	> 20.6	8.6	–
COc1ccc(C(=O)C2CCCCC2=O)cc1 (stereo not given)	2.34	-0.888	8.28	> 20.6	5.32	–
CN1c2ccccc2-c2nc3ccccc3n2C1c1ccco1 (stereo not given)	5.2	-6.44	-0.11	> 20.6	-8.71	–
CC(=O)N1CCN(c2nc(CC(C)C)c3c(c2C#N)CCC3)CC1	-24.1	-8.91	-3.38	> 20.6	24.5	–
COc1cc(NC2=CC(=O)CC(C)(C)C2)cc(OC)c1OC	7.47	-11.1	15.1	> 20.6	-12.9	–
COc1ccc(CCn2c(C)ccc2C)cc1OC	-3.97	-16.3	-7.94	> 20.6	-9.87	–
CN1C(=O)c2ccc(N(C)C)cc2C1=O	1.85	-12.3	1.02	> 20.6	14.5	–
CCCC(CCC(=O)Nc1ccc(C(=O)OCC)cc1)C(=O)O (stereo not given)	4.36	0.831	3.58	> 20.6	10	–
Cc1nn(C)cc1C1C2=C(CC(C)(C)CC2=O)OC2=C1C(=O)CC(C)(C)C2	3.4	-23.9	4.21	> 20.6	1.79	–
Cc1nn(CCO)c2c1C(=O)CCC2	3.9	-9.31	5.4	> 20.6	12.2	–
Cc1ccc(-c2n[nH]c(=O)c3ccccc23)cc1S(=O)(=O)NCCN1CCOCC1	1.31	-9.43	1.81	> 20.6	-17.3	–
COCc1cc(C)nc(N)c1C#N	5.99	-10.9	-0.857	> 20.6	1.6	–
Cc1ccc(C(=O)/C=C/Nc2cccc(O)c2)cc1	10.4	1.57	-17.8	> 20.6	–	10 µM (active)
CCCCOc1ccc(C(=O)Nc2ccc(N3CCN(C(C)=O)CC3)cc2)cc1	-6.71	11.1	-7.6	> 20.6	–	2.51 µM (active)
COC(=O)C1=C(N)Oc2cc(C)[nH]c(=O)c2C1c1ccncc1 (stereo not given)	-8.66	2.47	-7.56	> 20.6	2.44	–
O=C1CSC(=Nc2ccc(O)cc2)N1c1ccc(O)cc1	24.5	-9.67	13.7	> 20.6	-9.31	–
O=C(NCc1cccnc1)c1ccc(=O)oc1	10.5	-0.473	0.949	> 20.6	10.6	–
CN(CCNC(=O)c1ccc(/C=N/O)nc1)Cc1ccccc1	0.297	-21.1	-0.957	> 20.6	9.65	–
CC(C)COC(=O)CCNc1n[nH]c(=O)[nH]c1=O	12.9	4.96	1.49	> 20.6	-10.2	–

From PubChem BioAssay (NCATS)
